Data as given in paper PMC5540273 (PLoS ONE, 2017).
Where “and” joins values, the source holds several entries; their conditions need not be identical. Equal values may be shown once. Read-outs that look alike come from different tables or passages of the source.

Columns and labels:
Conditions in all cases: concentration: 1 μM, replicates: in singlicate, n = 1
SRPK3 = tested on: SRPK3
STK16 = tested on: STK16
STK33 = tested on: STK33
STK35 = tested on: STK35
STK36 = tested on: STK36
STK39 = tested on: STK39
SYK = tested on: SYK
SgK110 = tested on: SgK110
TAK1 = tested on: T1, TAK1
T1 construct: gene MAP3K7

TAOK1 = tested on: TAOK1
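Further: KINOMEscan kinase panel screen.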

SMILES	%Inh (SRPK3)	%Inh (STK16)	%Inh (STK33)	%Inh (STK35)	%Inh (STK36)	%Inh (STK39)	%Inh (SYK)	%Inh (SgK110)	%Inh (TAK1)	%Inh (TAOK1)	%Inh (SRPK3; 1 µM)	%Inh (STK16; 1 µM)	%Inh (STK33; 1 µM)	%Inh (STK39; 1 µM)	%Inh (SYK; 1 µM)	%Inh (TAK1; 1 µM)	%Inh (TAOK1; 1 µM)	%Inh (STK35; 1 µM)	%Inh (STK36; 1 µM)	%Inh (SgK110; 1 µM)
O=C(NCCNc1ccnc(Nc2ccc(F)cc2)n1)Nc1ccccc1F [GSK1379880]	2%	4%	0%	0%	48%	3%	26%	55%	0%	0%	–	–	–	–	–	–	–	–	–	–
[2H]C([2H])(c1cccc(C(F)(F)F)c1C)n1ccn2c(=O)nc(N3CCOCC3)cc12 [GSK2336394]	0%	0%	0%	0%	0%	1%	42%	0%	0%	0%	–	–	–	–	–	–	–	–	–	–
COc1ccc(Nc2nccc(N3CCC(NC(=O)Nc4cccc(C(C)=O)c4)C3)n2)cc1 (stereo not drawn) [GSK1379731]	0%	14%	0%	0%	0%	0%	1%	0%	0%	0%	–	–	–	–	–	–	–	–	–	–
CC(=O)Nc1ccc(COc2ccc(Nc3ccnc4cc(-c5ccccn5)ccc34)cc2)cc1.Cl [GW440148]	0%	23%	0%	0%	0%	13%	0%	0%	0%	0%	–	–	–	–	–	–	–	–	–	–
NCCNS(=O)(=O)c1ccc(-c2ccnc3[nH]ccc23)cc1 [GSK977617]	–	–	–	0%	0%	–	–	0%	–	–	67% and 37%	80% and 68%	85% and 71%	0% and 13%	32% and 15%	75% and 65%	54% and 40%	–	–	–
CN1c2ccc(NCc3ccc(F)cc3)cc2-c2c(cnn2C)S1(=O)=O	0%	0%	0%	0%	0%	0%	8%	67%	0%	0%	–	–	–	–	–	–	–	–	–	–
Fc1ccc(-c2ncn(CCCN3CCOCC3)c2-c2cccnc2)cc1 [SB-211743]	0%	0%	0%	1%	0%	0%	32%	17%	0%	0%	–	–	–	–	–	–	–	–	–	–
CC(C)(CN)c1nc(-c2ccc(Cl)c(O)c2)c(-c2ccncc2)[nH]1.O=C(O)C(F)(F)F [SB-477794]	0%	–	52%	–	–	–	–	0%	–	–	–	18% and 0%	–	42% and 20%	13% and 28%	62% and 75%	2% and 16%	59% and 62%	86% and 87%	–
CNc1ncnc2[nH]ncc12 [SKF-18355]	10%	0%	0%	0%	0%	9%	22%	0%	0%	0%	–	–	–	–	–	–	–	–	–	–
Nc1nc(-c2ccc3c(N)n[nH]c3c2)cc(N2CCCC2)n1 [GSK2227430]	0%	8%	0%	0%	0%	0%	0%	0%	0%	0%	–	–	–	–	–	–	–	–	–	–
Cc1ccc(NC(=O)c2ccnc(N3CCN(C)CC3)c2)cc1-c1ccc(C(=O)NCC2CC2)cc1 [GW775604]	5%	0%	0%	1%	0%	0%	26%	3%	0%	0%	–	–	–	–	–	–	–	–	–	–
Cc1c(Cn2c(C)nn3c(=O)cc(N4CCOC(C)C4)nc23)cccc1C(F)(F)F (stereo not drawn) [GSK2344444]	0%	0%	0%	0%	0%	6%	12%	0%	0%	0%	–	–	–	–	–	–	–	–	–	–
O=C(NCCNc1ccnc(Nc2ccc(F)cc2)n1)c1cc2ccccc2s1 [GSK1379874]	0%	5%	0%	0%	0%	0%	36%	0%	0%	0%	–	–	–	–	–	–	–	–	–	–
COC(=O)Nc1nc2cc(Oc3ccc(NC(=O)Nc4cc(F)ccc4F)cc3)ccc2[nH]1.Cl [GW701424]	0%	0%	0%	0%	0%	7%	0%	0%	8%	0%	–	–	–	–	–	–	–	–	–	–
Cc1cccc(Cn2ccn3c(=O)cc(N4CCOCC4)nc23)c1 [GSK2297542]	0%	61%	0%	0%	0%	0%	22%	0%	13%	0%	–	–	–	–	–	–	–	–	–	–
Cl.Nc1ncnc2occ(-c3ccc(NC(=O)Nc4cc(C(F)(F)F)ccc4F)cc3)c12 [SB-707548]	0%	8%	87%	37%	0%	14%	68%	0%	98.6%	13%	–	–	–	–	–	–	–	–	–	–
Cc1cccc(-c2nc(Nc3ccc4ncsc4c3)c3ccccc3n2)n1 [GW867588]	9%	12%	57%	2%	7%	4%	18%	5%	15%	23%	–	–	–	–	–	–	–	–	–	–

SMILES	%Inh (SRPK3)	%Inh (STK16)	%Inh (STK33)	%Inh (STK35)	%Inh (STK36)	%Inh (STK39)	%Inh (SYK)	%Inh (SgK110)	%Inh (TAK1)	%Inh (TAOK1)	%Inh (SRPK3; 1 µM)	%Inh (STK16; 1 µM)	%Inh (STK33; 1 µM)	%Inh (STK39; 1 µM)	%Inh (SYK; 1 µM)	%Inh (TAK1; 1 µM)	%Inh (TAOK1; 1 µM)	%Inh (STK35; 1 µM)	%Inh (STK36; 1 µM)	%Inh (SgK110; 1 µM)
O=C1Cc2cc(Nc3nc(NCc4cccc(S(=O)(=O)C(F)(F)F)c4)ncc3C(F)(F)F)ccc2N1	6%	0%	7%	3%	0%	5%	6%	22%	5%	0%	–	–	–	–	–	–	–	–	–	–
CN(C1=C(c2ccccc2)C(=O)NC1=O)c1ccccc1 [SB-334860]	0%	14%	0%	3%	0%	5%	32%	0%	18%	0%	–	–	–	–	–	–	–	–	–	–
CN(C(=O)c1ccc(-c2cc(-c3c[nH]nc3-c3ccccn3)ccn2)cc1)C1CCOCC1 [GW810083]	11%	0%	0%	0%	0%	17%	0%	0%	24%	0%	–	–	–	–	–	–	–	–	–	–
COc1cc(Nc2nccc(N3CCC(NC(=O)c4cccc(NC(C)=O)c4)C3)n2)cc(OC)c1OC (stereo not drawn) [GSK1379754]	16%	64%	2%	0%	0%	0%	39%	2%	0%	0%	–	–	–	–	–	–	–	–	–	–
Cl.Cl.Cl.Fc1ccc(-c2ncn(C3CCNCC3)c2-c2ccnc(Nc3ccccc3)n2)cc1 [SB-238039]	–	–	–	–	–	–	–	–	–	–	11% and 26%	5% and 0%	0% and 12%	18% and 0%	8% and 3%	24% and 46%	88% and 57%	2% and 0%	97.9% and 93%	35% and 0%
COc1ccc(S(=O)(=O)NC2CCN(c3cc(C)nc(Nc4cccc(C#N)c4)n3)CC2)cc1.O=C(O)C(F)(F)F [GSK1653539]	0%	3%	0%	0%	0%	17%	0%	0%	0%	0%	–	–	–	–	–	–	–	–	–	–
O=c1cc(N2CCOCC2)nc2n(Cc3cccc4ccccc34)ccn12 [GSK2333389]	0%	0%	0%	2%	0%	0%	2%	0%	0%	0%	–	–	–	–	–	–	–	–	–	–
CC(C)Oc1ccc2c(-c3ccnc(Nc4ccc(N5CCN(C)CC5)cc4)n3)cnn2n1 [GW696155]	79%	98.8%	81%	45%	70%	89%	10%	29%	56%	76%	–	–	–	–	–	–	–	–	–	–
CCc1ccnc(/C=C/c2n[nH]c3cc(Sc4ccccc4C(=O)NC)ccc23)c1	14%	0%	4%	0%	12%	0%	0%	47%	1%	0%	–	–	–	–	–	–	–	–	–	–
Fc1ccc(-c2ncn(CCCN3CCOCC3)c2-c2ccccn2)cc1 [SB-211742]	3%	0%	7%	0%	0%	0%	17%	16%	0%	0%	–	–	–	–	–	–	–	–	–	–
CCCCCc1nc2c(N)ncnc2n1CCCCC [SKF-97255]	0%	9%	0%	0%	0%	7%	20%	3%	0%	0%	–	–	–	–	–	–	–	–	–	–
COc1ccc(CNC(=O)NC2CCN(c3ccnc(Nc4ccc(OC)cc4)n3)C2)cc1 (stereo not drawn) [GSK1379727]	0%	16%	0%	0%	0%	5%	22%	7%	0%	0%	–	–	–	–	–	–	–	–	–	–
O=C(Nc1cccc(-c2nn3ncccc3c2-c2ccnc(Nc3cccc(C(F)(F)F)c3)n2)c1)c1c(F)cccc1F [GSK299495]	0%	3%	0%	54%	99%	15%	68%	0%	0%	44%	–	–	–	–	–	–	–	–	–	–
Cc1c2ccc(N(C)c3ccnc(Nc4cccc(S(N)(=O)=O)c4)n3)cc2nn1Cc1ccccc1.Cl.Cl [GW787226]	2%	55%	0%	0%	39%	0%	60%	2%	4%	0%	–	–	–	–	–	–	–	–	–	–
Cc1nnc(-c2ccc3ncc(-c4ccc(S(C)=O)cc4)n3c2)o1 (stereo not drawn)	0%	0%	1%	1%	9%	25%	0%	0%	8%	0%	–	–	–	–	–	–	–	–	–	–
COCCNC(=O)c1ccc(-c2cc(C(=O)NC3CC3)cc(F)c2C)cc1 [GW868318]	20%	0%	10%	0%	2%	16%	1%	21%	14%	29%	–	–	–	–	–	–	–	–	–	–
